Out of some 2,100 compounds screened, about 760 (36%) were called active.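 Rule for the calls: active = thallium-flux fluorescence traces judged by eye to show enhanced or reduced glutamate response, manual score 1 or -1, so both directions (some results past the limit were not filed as active); inactive = the rest, including fluorescent or raised-baseline compounds.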 Only a sample is shown.

The assay can be described thus: thallium influx changes without GIRK channels – cell-based, HEK-293 rmGlu8, no GIRK, thallium flux, counter-screen for GIRK activator project, confirmation (AID 623868).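 Note: extra codes mark interference with 3 for fluorescent and 4 for baseline rise.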 The settings on record: thallium flux fluorescence, at 10 µM, actives lie on both sides, codes: 1 enhancer, -1 blocker, 0 none, thallium stimulus containing EC20 glutamate.
With `FC(F)Oc1ccccc1NC(=S)Nc1cccc(Cl)c1Cl`, the manual score was 0.5 (inactive). To `FC(F)(F)c1cccc(NC(=S)NCc2ccccc2)c1` belongs 0 (inactive); to `COc1ccc(C(=O)Nc2ccccc2)cc1S(=O)(=O)Nc1cc(C)on1`, 0 (inactive).

In the case of `Cn1cccc1/C=N/n1c(-c2ccc(C(C)(C)C)cc2)n[nH]c1=S`, the manual score is 0 (inactive). To `CCCOc1ccc(C(=O)NNC(=S)NC(=O)CC)cc1` belongs 1 (active); to `CC(C)Oc1cccc(C(=O)NC(=S)Nc2ccccc2)c1`, 1 (active); to `Cc1ccccc1-c1nc(CS(=O)(=O)CC(=O)NCCCN2CCCC2)c(C)o1`, 0 (inactive). As to `O=C(NC(=Nc1ccccc1)N1CCOCC1)Nc1ccccc1`, the manual score was 0 (inactive). Regarding `Cn1c(NC(=O)Cc2ccc(F)cc2)cc(=O)n(C)c1=O`, the manual score is 0 (inactive). The same measure for `C/C(=N\NC(=O)c1ccccc1)c1nc2ccccc2n1C`: 0 (inactive); for `CCCCn1c(SCc2nc(N)nc(Nc3ccccc3C)n2)nc2ccccc2c1=O`: 0 (inactive); for `CCc1cc(C(N)=O)c(NC(=O)c2ccc(OC)cc2)s1`: 0 (inactive). To `CCn1cc(C(=O)N2CC=C(c3ccccc3)CC2)c(=O)c2ccc(C)nc21` belongs -0.5 (inactive); to `COc1ccc(-c2nnc(CSc3nc4ccccc4c(=O)n3C)o2)cc1OC`, -1 (active). Turning to `CC1(C)CC(=O)C2=C(C1)NC(SCC(=O)Nc1ccccc1)=C(C#N)C2c1ccco1` (configuration not stated), the manual score is 0.5 (inactive). To `CC1CCc2c(sc(NS(=O)(=O)c3ccccc3)c2C(=O)OC(C)C)C1` (configuration not stated) belongs 1 (active); to `Cc1nnc(NC(=O)c2ccco2)s1`, 0 (inactive); to `O=C(NNc1nc2ccccc2nc1C(F)(F)F)c1ccccc1`, 1 (active). To `O=C(CCn1c(=O)oc2ccccc21)N1CCN(c2ccccc2Cl)CC1` belongs 0 (inactive). As for `CCOC(=O)c1oc2nc(C(C)C)c3c(c2c1N)CC(C)(C)OC3`, the manual score was 0 (inactive). To `CN(C)/C=C/C(=O)/C=C/c1cn(-c2ncc(C(F)(F)F)cc2Cl)c2ccccc12` belongs 0 (inactive); to `COc1ccc(Nc2nc(N)nc(CSc3nnc(C)s3)n2)cc1`, 0 (inactive).

For the compound `COc1cc(C)ccc1OCCOc1cc(C)ccc1Cl`, the manual score was 0 (inactive).

For the compound `COc1ccc(-c2nnc(NC(=O)c3ccc(S(=O)(=O)N4CCCc5ccccc54)cc3)o2)cc1`, the manual score was 1 (active). The same measure for `Cc1ccc2cccc(NC(=S)NC(=O)c3ccnn3C)c2n1`: 0 (inactive). The same measure for `O=C(COc1ccccc1F)NC1CCN(Cc2ccccc2)CC1`: 0 (inactive); for `O=C(O)CN=C(NS(=O)(=O)c1ccccc1)c1ccccc1`: 0 (inactive). `CCOc1ccc(-c2nc(-c3ccc(OC)cc3)no2)cc1OCC`: the manual score is 0 (inactive). To `CC1CCCN(C(C(=O)Nc2ccc3c(c2)OCO3)c2ccccc2)C1` (configuration not stated) belongs -0.5 (inactive); to `O=C(NC(Nc1nc2ccc([N+](=O)[O-])cc2s1)(C(F)(F)F)C(F)(F)F)c1ccccc1Cl`, 1 (active). To `Cc1ccc(/C=C/C(=O)c2ccccc(=O)c2O)cc1C` belongs 1 (active). As for `COc1ccccc1/C=C/C(=O)NC(=S)N(C)C1CCCCC1`, the manual score is 1 (active). Take `Oc1c(C=NCc2ccncc2)sc2ccccc12`: the manual score was 0 (inactive). To `CCc1cc2cc(C)ccc2nc1SCC(=O)N1CCN(C(=O)c2ccco2)CC1` belongs 0 (inactive). To `Cc1ccc(/C=N\NC(=O)c2cc([N+](=O)[O-])cc([N+](=O)[O-])c2)o1` belongs 1 (active); to `CCCSc1nc2sc3c(c2c(=O)[nH]1)CCN(Cc1ccccc1)C3`, 3 (inactive). For `Cc1cc(O)c(C(C[N+](=O)[O-])c2ccc(Cl)cc2Cl)c(=O)o1` (configuration not stated), the manual score was 0 (inactive).

Regarding `CC(C)c1ccccc1NC(=O)COC(=O)/C=C/c1cccc([N+](=O)[O-])c1`, the manual score is 0 (inactive). The same measure for `COc1ccc2c(-c3ccccc3)cc(SCC(=O)N(C)C3CCS(=O)(=O)C3)nc2c1` (configuration not stated): 1 (active).

In the case of `CC(C)NC(=S)NC(=O)c1ccc(Cl)cc1Cl`, the manual score is 1 (active). To `CC1(C)NC(=O)N(CC(O)COc2ccc(-c3ccc(C#N)cc3)cc2)C1=O` (configuration not stated) belongs 0 (inactive); to `COc1ccc(-c2nnc(NC(=O)c3ccc(S(=O)(=O)N4CCc5ccccc5C4)cc3)o2)cc1`, 1 (active); to `O=S(=O)(c1ccccc1)N1CCN(C(=S)Nc2ccc(F)cc2)CC1`, 0 (inactive). Regarding `CN(C)Cc1cc(C(C)(C)C)c(O)c(C(C)(C)C)c1`, the manual score was 0 (inactive). On to `CC12CN(Cc3ccccc3)CC(C)(CN(Cc3ccccc3)C1)C2=NO`, for which the manual score was 0 (inactive). To `Cc1cccc(OCc2nnc(SCC(=O)N3CCc4ccccc43)n2C)c1` belongs 0 (inactive); to `S=c1nc[nH]c2c1sc1nc(-c3ccccc3)c3c(c12)CCCC3`, 1 (active); to `Cc1ccc(C)c(OCC(=O)Nc2nc3ccc([N+](=O)[O-])cc3s2)c1C`, 0 (inactive). Consider `OCCCN=c1cc(-c2ccccc2)oc2ccc(Cl)cc12`, for which the manual score was -0.5 (inactive). In the case of `CCn1c(-c2ccc(-c3ccccc3)cc2)c[nH]c1=S`, the manual score was 0 (inactive).

As for `COc1ccc(-n2ncc3c(NCc4cccs4)ncnc32)cc1`, the manual score is 0 (inactive). Consider `CC1Oc2ccccc2C=C1/C=N/NC(=O)c1ccccc1` (configuration not stated), for which the manual score is 0 (inactive). In the case of `CC1CCCN(S(=O)(=O)c2ccc(C(=O)Nc3nnc(-c4ccccc4Cl)o3)cc2)C1` (configuration not stated), the manual score was 1 (active). To `C/C(=N\NC(=O)c1csc(C)c1C)c1ccc(Cl)s1` belongs 1 (active); to `CCOc1ccc2nc(NC(=O)C(CC)Sc3nc(C)cc(=O)[nH]3)sc2c1` (configuration not stated), -1 (active). To `COc1cccc(NC(=O)NCCCSC2CCCCC2)c1` belongs 0 (inactive); to `NC(=O)c1ccc(Cc2ncc(C(F)(F)F)cc2Cl)s1`, 0 (inactive); to `Cc1ccc(-c2csc3nc[nH]c(=S)c23)cc1C`, 1 (active). To `Cc1ccc(Nc2cc(C)nn2-c2nc(C)cc(=O)[nH]2)cc1` belongs 1 (active).

As for `CCOC(=O)N1CCN(C(=O)c2oc3ccc(S(=O)(=O)N4CC(C)CC(C)C4)cc3c2C)CC1` (configuration not stated), the manual score was 0 (inactive).

`COc1cc2c(C(=O)N3CCN(C4CCCCC4)CC3)cn(CC(C)C)c(=O)c2cc1OC`: the manual score was 0 (inactive). Turning to `Cc1cc2nc(CCN(C(=S)NCC(C)C)C3CCCC3)[nH]c2cc1C`, the manual score was 0 (inactive).

As for `O=C(NC(=S)N1CCCCC1)C12CC3CC(CC(C3)C1)C2`, the manual score was 1 (active). As to `N#Cc1c(-c2ccco2)nc(SCc2ccc(F)cc2)[nH]c1=O`, the manual score was -1 (active). To `O=S(=O)(c1ccc(-c2nnc(SCc3nnc(-c4ccccc4)o3)o2)cc1)N1CCCC1` belongs 0 (inactive). For the compound `CC(=O)c1c(N2CCCC2)[nH]c(-c2ccccc2)nc1=S`, the manual score is 1 (active). In the case of `Cc1ccc(C(=O)Nc2cnc3ccccn3c2=O)cc1`, the manual score was 0 (inactive). As to `Cc1ccc(NC(=O)CSc2nnc(CCNC(=O)OC(C)(C)C)o2)c(C)c1`, the manual score was 0 (inactive). The same measure for `CCCCOC(=S)NC(=O)c1sc2ccccc2c1Cl`: 1 (active).

For `O=C(Nc1ccc(N2CCCCC2)c(Cl)c1)c1ncn[nH]1`, the manual score was 0 (inactive).

For `CCC1CCCCN1C(=S)NC(=O)c1ccc([N+](=O)[O-])cc1` (configuration not stated), the manual score was 1 (active). For the compound `O=C(Nn1c(C2CCCCC2)nc2ccccc2c1=O)c1ccc([N+](=O)[O-])cc1Cl`, the manual score was 0 (inactive).

For `CN1CCN(C(=O)c2sc(=S)n(-c3ccccc3)c2N)CC1`, the manual score was 0 (inactive). With `N#C/C(=N\Nc1ccc(Cl)cc1)C(=O)c1ccccc1`, the manual score is -1 (active). Turning to `COc1ccc(CN2CCNC(=O)C2CC(=O)O)cc1OC` (configuration not stated), the manual score was 0 (inactive). The same measure for `CCc1nnc(NC(=O)CSc2nnc(-c3c[nH]c4ccccc34)n2CC)s1`: 0 (inactive); for `O=C(Nc1ccc2[nH]c(=S)sc2c1)c1ccccc1`: 1 (active). As for `S=c1nc(-c2ccc(Br)cc2)oc2c1CCCC2`, the manual score was 1 (active).

With `CCCCCCCC1CC(CSC(=N)N)OC1=O` (configuration not stated), the manual score is 0 (inactive).

For `O=C(Oc1ccccc1)c1cccc(COC(=O)c2cnccn2)c1`, the manual score was -1 (active). To `c1csc(CCNc2ncnc3sc4c(c23)CCC4)c1` belongs -1 (active). The same measure for `COc1cccc(CNCCNC(=O)c2ccco2)c1OC`: 0 (inactive).

Turning to `COc1cc(OC)c(-c2c3cc(O)c(=O)cc-3oc3cc(O)c(O)cc23)cc1OC`, the manual score was 3 (inactive). To `CO/N=C(\Cn1ncc(N2CCCC2)c(Cl)c1=O)c1ccc(Cl)cc1` belongs 0 (inactive). For the compound `O=C(NNC(=O)c1cccs1)Nc1cccc(Cl)c1`, the manual score was 0 (inactive). To `COC(=O)c1ccc(NS(=O)(=O)c2ccc(SC)cc2)cc1` belongs 0 (inactive). To `Cc1cc(C)c2nc(SCC(=O)NCCC3=CCCCC3)cc(C)c2c1` belongs 1 (active); to `O=C(/C=C/c1ccc(Cl)cc1)NC(=S)NN1CCCCC1c1cccnc1` (configuration not stated), 0 (inactive). The same measure for `CCCCCCc1cc2cc(C(=O)NC)c(=N)oc2cc1O`: 3 (inactive). For the compound `O=C(NCCCn1ccnc1)Nc1ccc(Cl)c(Cl)c1`, the manual score was 0 (inactive).

For the compound `Cc1c(C(=O)O)sc2nc3n(c(=O)c12)CCC(C)CC3` (configuration not stated), the manual score is 0 (inactive). To `CCC(=O)N1CCN(c2ccccc2NC(=O)COc2cccc(C)c2)CC1` belongs -1 (active). As for `O=C1NC(=S)S/C1=C\c1ccc(SCc2ccccc2)o1`, the manual score was 1 (active).

As to `O=C(NNS(=O)(=O)c1cc(Cl)cc(Cl)c1)c1sccc1-n1cccc1`, the manual score was 0 (inactive). For `O=C(NC1CC1)c1ccc(CSCc2cccc(F)c2)o1`, the manual score is 0 (inactive). To `O=C(NC(=S)NNC(=O)c1cccs1)c1ccc(Br)o1` belongs 1 (active). The same measure for `Oc1[nH]c2ccccc2c1N=NC(=S)NCCc1ccccc1`: 1 (active); for `O=C(Cc1csc(Nc2nc(=S)[nH]c3ccccc23)n1)NCc1cccc(Cl)c1`: 1 (active). Turning to `CCC(=O)Nc1ccc2c(c1)ncn2-c1ccc(OC)cc1`, the manual score is 0 (inactive). To `CCCCN(CCCC)S(=O)(=O)c1ccc(NC(=O)c2ccc([N+](=O)[O-])cc2Cl)cc1` belongs 0 (inactive). To `CCC1(c2ccc(Cl)cc2)NC(=S)N(c2ccccc2)N1` (configuration not stated) belongs 1 (active); to `CCOC(=O)c1cccc(-n2c(C)cc(C=O)c2C)c1`, 0 (inactive).

(Values after PubChem BioAssay AID623868 (Vanderbilt High Throughput Screening Facility, 2012).)
